Experimental data from PubChem BioAssay (NCI).
Compounds without any hit were thinned out: in the full panel of roughly 79,000, 15% have a hit. Activity calls are given as the source filed them. Cut-off read from the data, not from the text of the source: active = growth inhibition above about 70%; inactive = the rest.

Test: NCI Yeast Anticancer Drug Screen. Data for the mgt1 strain (AID 153)
Conditions: S. cerevisiae mgt1 mutant growth inhibition, stronger effect = higher value
Description: Growth inhibition of yeast strains with defined genetic alterations is measured as a screen for potential anti-cancer activity. Selected strains with alterations in DNA damage repair or cell cycle control were exposed to compounds and growth inhibition was measured relative to vehicle treated controls. The strain used in this assay is mgt1

Measured: growth inhibition

CCOC(=O)C1=C(C(=O)c2ccccc2)C(c2ccccc2[N+](=O)[O-])C(C(=O)c2ccccc2)=C(C(=O)OCC)N1
inactive: at 1.2 µM 0% | at 3.7 µM 1% | at 11.0 µM 0% | at 33.0 µM 1% | at 100.0 µM 35%

Cc1ccc(-c2ccc(Nc3c4ccccc4nc4ccccc34)cc2)cn1
active: at 33.0 µM 83% | at 100.0 µM 95%
inactive: at 1.2 µM 4% | at 3.7 µM -5% | at 11.0 µM 7%

Fc1ccc(NC(=S)SCc2ccc3c(c2)OCO3)cc1F
active: at 33.0 µM 99% | at 100.0 µM 96%
inactive: at 1.2 µM -3% | at 3.7 µM 12% | at 11.0 µM 61%

Cc1ccc(NN(NC(=O)OC(C)C)C(=O)OC(C)C)cc1
inactive: at 1.2 µM 0% | at 3.7 µM -3% | at 11.0 µM 1% | at 33.0 µM 14% | at 100.0 µM 13%

COc1ccc(OC)c2cc3ccccc3cc12
inactive: at 1.2 µM 25% | at 3.7 µM 14% | at 11.0 µM 15% | at 33.0 µM 18% | at 100.0 µM 24%

O=C(COC(=O)c1cc(O)c(O)c(O)c1)c1ccc(-c2ccccc2)cc1
inactive: at 1.2 µM -1% | at 3.7 µM -1% | at 11.0 µM 0% | at 33.0 µM 46% | at 100.0 µM 39%

CCOC(=O)c1cc([N+](=O)[O-])cc([N+](=O)[O-])c1Sc1ncnc2nc[nH]c12
inactive: at 1.2 µM -17% | at 3.7 µM -18% | at 11.0 µM -8%
active: at 33.0 µM 83% | at 100.0 µM 98%

C[CH2][Sn]([CH2]C)([O]C(=O)C(OC(C)=O)c1ccccc1)[O]C(=O)C(OC(C)=O)c1ccccc1 (stereo not given)
active: at 100.0 µM 93%
inactive: at 1.2 µM 0% | at 3.7 µM 0% | at 11.0 µM 4% | at 33.0 µM 49%
